This is a sample that favours compounds with a hit; in the whole collection about 19% have one here.
uPA generation: qHTS for Inhibitors of Cell Surface uPA Generation; cell surface uPA generation assay, qHTS; 330,000 compounds, 0.31% hits; Potency, µM (series often up to 38.3 µM), usual class: inhibitors; active means well fitted inhibition curve with a large enough effect; inconclusive means small, poorly fitted or top-dose-only effect; inactive means no such curve, though single readings can be large or run the other way; tested in mouse RAW 264.7 cells; further: nearly all actives have a fitted effect of over 55% in size
IL-1B inflam inh: qHTS for Inhibitors of Inflammasome Signaling: IL-1-beta AlphaLISA Primary Screen; activity change, % at 57.5 µM; 360,000 compounds, 4.7% hits; AID 743279, 2014; THP-1 LPS/ATP IL-1B secretion, AlphaLISA, 16 h; hits give low values; in the data active means activity change below about -50%; inconclusive means mostly about -30% to -49%
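Secreted IL-1B measured by AlphaLISA bead assay after 16 h compound exposure of THP-1 cells; compounds (final up to 57.5 uM) added 1 h before LPS (250 ng/mL) and ATP (1.25 mM) stimulation; lower signal means less secretion.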
TDP1 cell noCPT: qHTS for Inhibitors of human tyrosyl-DNA phosphodiesterase 1 (TDP1): qHTS in cells in absence of CPT; DT40 Tdp1-/- hTDP1 cells, no CPT, ATP luminescence, 48 h; Potency, µM (titrated, usually from 46.2 µM), most hits filed as inhibitors; 420,000 compounds, 15% hits; further: nearly all actives have a fitted effect of over 55% in size
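Cells were dispensed at 400 per well, compounds added by pin tool, plates incubated ≥48 hr at 37 °C, then CellTiter-Glo added for 30 min at room temperature before luminescence reading. Line: DT40 Tdp1-/- complemented with hTDP1; camptothecin omitted.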
HT1080NT lethal: qHTS for induction of synthetic lethality in tumor cells producing 2HG: qHTS for the HT-1080-NT fibrosarcoma cell line. HT-1080-NT fibrosarcoma viability, CellTiter-Glo ATP luminescence, 48 h. Potency, µM (series often up to 46.1 µM), actives largely listed as cytotoxic. 360,000 compounds, 1.6% hits. AID 686970, 2013;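 further: NT is the 2HG producing partner of a matched IDH1 knockdown line; nearly all actives have a fitted effect of over 55% in size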
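Luminescent CellTiter-Glo readout after 48 hours of compound exposure at 37 degrees C defined viability of HT-1080-NT cells. Activity was normalized to DMSO wells and cell-free media wells; concentration-response curves were fitted and assigned curve classes.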
TDP1 cell CPT: qHTS for Inhibitors of human tyrosyl-DNA phosphodiesterase 1 (TDP1): qHTS in cells in presence of CPT. chicken DT40 Tdp1-/-;hTDP1 cells + 20 nM CPT, ATP luminescence, 48 h. Potency, µM (titrated, usually from 46.2 µM), actives largely listed as inhibitors. 420,000 compounds, 12% hits. AID 686979, 2013; further: nearly all actives have a fitted effect of over 55% in size
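Chicken DT40 Tdp1-/- cells stably complemented with human TDP1 were seeded at 400 cells/well in medium containing 20 nM camptothecin, exposed to pin-transferred compounds, and grown at 37 °C for at least 48 hr. Viability was read as ATP luminescence.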
HT1080 IDH1KD tx: qHTS for induction of synthetic lethality in tumor cells producing 2HG: qHTS for the HT-1080-IDH1KD cell line. HT-1080 IDH1 knockdown viability, ATP luminescence, 48 h. Potency, µM (series often up to 46.1 µM), actives largely listed as cytotoxic. 360,000 compounds, 2% hits
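% activity derives from luminescence (CellTiter-Glo), normalised to DMSO and no-cell wells. HT-1080-IDH1KD cells, 750/well, had 48 h compound exposure at 37 °C.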
A number is an active result; n = inactive; u = inconclusive; x = no result shown. Unless noted, the call rests on the fitted dose curve; in most records, active means well fitted curve in the direction sought with a large enough effect; inconclusive means small, poorly fitted or top-dose-only effect, or another doubt; inactive means no such curve, though single readings can be large; an effect the other way counts as inactive or inconclusive.

SMILES	uPA generation	IL-1B inflam inh	TDP1 cell noCPT	HT1080NT lethal	TDP1 cell CPT	HT1080 IDH1KD tx
Cc1ccc(NC(=O)CSC(C)C(=O)OCC(=O)N2CCN(C(=O)c3ccco3)CC2)cc1 (configuration not stated)	n	n	n	n	n	n
COc1ccc2[nH]cc(CCNC(C)=O)c2c1	n	n	n	n	n	n
COc1ccc(C=C2C=C(C(C)(C)C)C(=O)C(C(C)(C)C)=C2)cc1OC	n	-96	7.3µM	12µM	u	18µM
NS(=O)(=O)c1ccc(NC(=S)N2CCN(c3ccccc3Cl)CC2)cc1	n	n	u	n	u	n
Cc1cc(C(=O)Nc2ccc(Nc3ccccc3)cc2)ccc1[N+](=O)[O-]	n	-65	4.6µM	n	3.3µM	u
COc1ccc(-c2cn(-c3ccc(C)cc3C)c(=O)[nH]2)cc1OC	n	n	u	n	15µM	n
O=C(/C=C/c1ccc(O)c(O)c1)c1ccc(S(=O)(=O)N2CCCCCC2)cc1	n	-74	5.2µM	n	4.6µM	n
COC(=O)c1ccc(C(=O)OC)c(NC(=O)Cc2cccs2)c1	x	n	n	n	n	n
O=C(NNC(=O)c1ccccc1O)c1ccc(Cl)cc1	n	n	16.4µM	u	18.4µM	u
O=C(NCc1ccccc1)C(=O)NCC(c1cccnc1)N1CCN(c2ccccc2)CC1 (configuration not stated)	x	x	13µM	x	16µM	x
COc1cccc(Cn2cnc3c2c(=O)n(C)c(=O)n3C)c1	x	x	12µM	x	12µM	x
NC(=O)c1ccc(-c2nc(-c3ccc4c(c3)OCO4)c(-c3ccccn3)[nH]2)cc1	x	x	19µM	x	21µM	x
COc1cc(C(=O)N2CCc3c([nH]c4ccccc34)C2c2ccc(C)cc2)cc(OC)c1OC (configuration not stated)	x	x	u	x	16.4µM	x
COc1ccc(CN(C(=O)Cc2c[nH]c3ccccc23)C(C(=O)NC2CCCCC2)c2ccc(C)o2)cc1 (configuration not stated)	n	-59	18µM	n	u	u
O=C(c1ccccc1)N1CCC(c2nc(-c3ccc(S(=O)(=O)N4CCOCC4)cc3)no2)CC1	n	n	u	n	u	n
CCn1cc(C(=O)NCCc2ccc(Cl)cc2)c(=O)c2cc(S(=O)(=O)N3CCOCC3)ccc21	x	x	n	x	n	x
CC[C@@H]1Cc2[nH][nH]c(=O)c2[C@H](c2ccc(Cl)cc2)O1	x	n	u	n	n	n
CCOC(=O)CSc1nc(N)c(C#N)cc1C#N	n	u	16.4µM	n	n	n
O=S(=O)(NCC(c1ccco1)N1CCN(c2ccccc2F)CC1)c1ccccc1 (configuration not stated)	n	n	u	n	n	n
COc1ccccc1/C=C/c1ccc2ccccc2n1	x	x	16µM	x	u	x
Cc1c(Cl)cccc1NC(=O)Cn1nnc(C(=O)NCc2cccs2)c1N	n	n	1.6µM	u	5.2µM	n
N#CCSc1ncnc2sc3c(c12)CCC3	n	n	n	n	n	n
COc1ccccc1OCC(=O)NNc1c2ccccc2nc2ccccc12	n	u	18.4µM	n	u	n
CCC1CCCCN1S(=O)(=O)c1cc2c3c(c1)CC(=O)N3CCC2 (configuration not stated)	x	x	n	x	n	x
C=CCN(c1ccccc1)S(=O)(=O)c1cccc(C(=O)NCC(c2ccc(OC)cc2)N2CCCCC2)c1 (configuration not stated)	n	-65.8	5.8µM	n	5.8µM	n
SMILES	uPA generation	IL-1B inflam inh	TDP1 cell noCPT	HT1080NT lethal	TDP1 cell CPT	HT1080 IDH1KD tx
CCn1c(SC(C)C(=O)NCc2ccco2)nnc1-c1ccccc1 (configuration not stated)	x	x	n	x	n	x
c1ccc(Cc2nnc3sc(-c4cccs4)nn23)cc1	n	n	n	n	n	n
C=CCn1c(-c2ccc(N)cc2)nc2ccccc21	n	n	n	n	u	n
CCC1CCc2nc3sc(C(=O)Nc4ccc(F)c(F)c4)c(N)c3cc2C1 (configuration not stated)	x	x	n	x	n	x
CCOC(=O)c1c(C)[nH]c(/C(C)=N/O)c1C	n	n	n	n	n	n
Oc1c(C2=NCCNC(C(F)(F)F)=C2)ccc2ccccc12	n	-109	n	u	n	u
COc1cc(OC)c(OC)cc1/C=C/c1ccc2ccccc2n1	x	x	14µM	x	11µM	x
CCCCOc1ccc(/C=N/NC(=O)c2nnn(-c3nonc3N)c2C)cc1	n	n	n	n	n	n
CC(=O)c1cccc(NC(=O)c2cccc(NC(=O)c3ccco3)c2)c1	n	n	n	u	n	u
Cc1cc(C)cc(N2CCN(C(=O)N3CCOCC3)CC2)c1	n	n	n	n	n	n
O=C(CC1(O)C(=O)Nc2ccc(Br)cc21)c1ccccc1 (configuration not stated)	x	n	26µM	n	u	n
CCOC(=O)[C@]12CCC=C1N(Cc1cccc3ccccc13)C(=O)[C@H](CC(=O)N1CCSCC1)C2	x	n	18µM	u	u	n
COc1cc(OC)c(C2C=CC(=O)CC2)c(OC)c1 (configuration not stated)	x	u	n	n	n	n
O=S(=O)(c1ccccc1)N1CCN(C(=S)NC2CCCC2)CC1	n	n	n	n	n	n
Cc1cccc(S(=O)(=O)NC(=O)C2(C)CCN2C(=O)c2ccccc2)c1 (configuration not stated)	x	n	n	n	n	n
CCN(CC)CCNC(=O)C1(O)c2cc(Br)ccc2NC(=O)N1c1ccccc1 (configuration not stated)	n	n	n	n	n	n
CN(C)c1nc(-c2ccccn2)nnc1-c1ccccc1	n	n	14.6µM	n	10.3µM	u
CCc1nn(CC(=O)NCc2cccnc2)c(=O)c2cc3occc3n12	n	n	n	n	n	n
C=CCNC(=S)NNc1nc(Nc2ccccc2)nc(N2CCCCC2)n1	n	-63	8.2µM	n	15µM	n

Source: PubChem BioAssay
